This passage reports growth results from PubChem BioAssay (NCI).

The panel holds about 83,000 compounds, 20% with a hit somewhere; the sample as a whole holds those more often.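 Treatment: one concentration, 48 hours, 96-well format. Scoring: percent growth, with anything below 10 considered active.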 Active and inactive are the calls of the source.

The assay has as its system SNB-75 CNS. Kind of assay: NCI-60 one-dose screen, 48 h (100 = growth as untreated, 0 = no growth, -100 = all killed). The following applies: 10 µM unless noted. The protocol:
Growth inhibition of the SNB-75 human tumor cell line is measured as a screen for anti-cancer activity. Cells are grown in 96 well plates and exposed to the test compound for 48 hours. Compounds are tested at a single concentration, which is 10^-5 M for most compounds. The reported endpoint is percent growth (GI% or GIPRCNT), where numbers from 0 - 100% represent growth inhibition, and numbers from -100% - 0 represent cell death. For example, a value of 40 represents 60% growth inhibition. A value of 0 means no net growth occurred over the course of the experiment. A value of -40 indicates 40% of cells at the beginning of the experiment died by the end of the experiment. A value of -100 means all cells are dead at the end of the experiment.
NCI-60 Human Tumor Cell Lines Screen was performed using the standard one-dose NCI protocol, which is described in more detail at https://dtp.cancer.gov/discovery_development/nci-60/default.htm.
Compounds with GIPRCNT values below 10 were considered active. Activity score was based on GIPRCNT using the following formula: […]
Score is 0 for GIPRCNT values of 100 or above, 50 for GIPRCNT values of 0, and 100 for GIPRCNT values of -100.
For `COc1ccccc1/C=C/C(=O)c1nnn(-c2ccc(C(=O)O)cc2)c1C`, the growth was 89.1% (inactive).
To `CC[C@@](C)(NC(=O)C(C)(C)NC(=O)[C@@H](NC(=O)[C@@H]1CCCN1C(=O)C(C)(C)NC(=O)[C@H](CC(C)C)NC(=O)CNC(=O)C(C)(C)NC(=O)[C@@H](NC(=O)C(C)(C)NC(=O)[C@H](CCC(N)=O)NC(=O)[C@H](C)NC(=O)C(C)(C)NC(=O)[C@H](C)NC(=O)C(C)(C)NC(=O)[C@H](C)NC(=O)C(C)(C)NC(C)=O)C(C)C)C(C)C)C(=O)N[C@@H](CCC(N)=O)C(=O)N[C@@H](CCC(N)=O)C(=O)N[C@H](CO)CC1CCCCC1` belongs 13.4% [5 µM] (inactive); to `COc1cc(/C=C/C(=O)c2ccc(N3CCN(C)CC3)cc2)ccc1F`, 58% (inactive); to `c1ccc(-c2c(-c3ccccc3)[n+](Cc3ccc4ccccc4c3)c(-c3ccccc3)n2Cc2ccc3ccccc3c2)cc1`, -78.4% (active).
In the case of `CCC(CC)n1c(=O)c(SC2=NC3C(NN2)N(CC)C(=O)N3CC)c(C(=O)O)c2ccccc21` (stereo not given), the growth is 39.6% (inactive).
To `CC1=C2C(=C[C@@](C)(COS(N)(=O)=O)[C@@H]2O)C(=O)[C@](C)(O)C12CC2` belongs 72.6% (inactive); to `COc1cc(CNC(=O)Cc2ccccc2[N+](=O)[O-])ccc1OCC(=O)NO`, 95.6% (inactive).
As to `CS(=O)(=O)c1ccc2c(c1)c1c(n2S(=O)(=O)c2ccc(Cl)cc2)CCCC1`, the growth is -1.4% (active).
Take `Nc1nc(N)c2c(n1)NC(c1ccc(Cl)cc1)CC(c1ccc(Nc3nc(NCCO)nc(Nc4ccc(Cl)cc4)n3)cc1)=N2` (stereo not given): the growth is 77.9% (inactive).
To `CNC(=O)c1cc(Oc2ccc3nc(NC(=O)c4ccc(CN5CCCN(C)CC5)c(C(F)(F)F)c4)sc3c2)ccn1` belongs 47.5% (inactive); to `COc1ccc(Oc2ccc(C3CC(c4cc(OC)c(OC)c(OC)c4)=NN3C(C)=O)cc2)cc1` (stereo not given), 46% (inactive); to `Cc1ccc(NC(=O)N[C@@H](Cc2cc(F)cc(F)c2)C(=O)NC2C(=O)N3CCC[C@H]3C(=O)N3CCCC[C@H]3C(=O)N[C@@H](C)C(=O)N3C[C@H](C)C[C@H]3C(=O)O[C@H]2C)c(F)c1` (stereo not given in full), 34.7% (inactive).
To `Nc1nc(-c2cccc([N+](=O)[O-])c2)c(N=Nc2ccccc2Cl)s1` belongs 76.8% (inactive).
To `Cc1ccc(/C=C/CC(=O)Nc2ccc(C(=O)Nc3ccc(F)cc3N)cc2)cn1` belongs 74.8% (inactive).
`N#C/C(=C\c1ccc2ccccc2c1)C(=O)Nc1sc2c(c1C#N)CCC2`: the growth was 102% (inactive).
`C/C(=N\NC(=S)Nc1ccc(Br)cc1)c1cc2ccccc2oc1=O`: the growth was 17.5% (inactive).
To `C#C[C@]1(O)CC[C@H]2[C@@H]3CC=C4c5sc(Nc6ccc(OC)nc6)nc5CC[C@]4(C)[C@H]3CC[C@@]21C` belongs -8.98% (active).
To `C#C[C@]1(O)CC[C@H]2[C@@H]3CC=C4c5sc(-c6ccc(OC)cc6)nc5CC[C@]4(C)[C@H]3CC[C@@]21C` belongs 22.9% (inactive).
Consider `Cc1cc(O)c2c(c1)C(=O)C(c1c(C)cc3c(c1O)C(=O)C=CC3=O)=CC2=O`, for which the growth was 92.3% (inactive).
To `C#CCOc1ccc(C(Nc2ccc(Cl)cc2)c2nnnn2C2CCCCC2)cc1` (stereo not given) belongs 87.4% (inactive).
To `CSc1ccc(/C(=N/N=C(N)N)c2ccccc2)cc1` belongs 6.66% (active).
On to `Cn1nc(Nc2ccccc2)c(C(=O)NN)c1N`, for which the growth was 81.6% (inactive).
To `C=C(C)C(=O)O[C@H]1C[C@@]2(C)OC(=CC2=O)[C@H](C)[C@H](O)[C@H]2OC(=O)C(=C)[C@@H]21` belongs 77.2% (inactive); to `CC1COc2c(N3CCN(C)CC3)c(F)cc3c(=O)c(C(=O)N/N=C/c4cc[nH]c4)cn1c23` (stereo not given), 74.4% (inactive).
To `COc1ccc(CCN2C(=O)/C(=C/c3nc(CO)cs3)SC2=S)cc1` belongs 73.1% (inactive).
For the molecule `C=CCn1c(SCC(=O)Nc2cccc(C(=O)/C=C/c3cc(OC)c(OC)c(OC)c3)c2)nc2ccccc2c1=O`, the growth is 33.9% (inactive).
To `NC(=O)c1c(NC(=O)c2cccc(OC(F)(F)F)c2)sc2c1CCC(=O)C2` belongs 43.6% (inactive); to `CS(=O)c1nccc(-c2c(-c3ccc(F)c(OCCc4ccc(F)cc4)c3)nc3sccn23)n1` (stereo not given), 88.7% (inactive); to `CCN1C(=O)N(CC)C2SC(N/N=C/c3cccs3)=NC21` (stereo not given), 50.6% (inactive).
To `O=C(N/N=C\c1ccc(Cl)cc1)c1ccc2nc(-c3ccc(Br)cc3)[nH]c2c1` belongs 49.9% (inactive); to `CC1(COc2ccc3ncc(C#Cc4cncc(C(=O)Nc5cc(C(C)(C)C)on5)c4)n3n2)COC1`, 12.8% (inactive).
To `CN(C)c1ncc(/C=C2\SC(=S)N(Cc3ccccc3Cl)C2=O)s1` belongs 88.1% (inactive).
On to `O=c1[nH]c2cc(Cl)ccc2n1C1CCN(c2ccc3nnc(Cl)n3n2)CC1`, for which the growth is 73.1% (inactive).
To `CS(=O)(=O)c1ccc(-c2nn(-c3ccccc3)cc2/C=N/NC(=O)c2ccncc2)cc1` belongs 89% (inactive); to `COc1ccc(-c2cc(-c3cccc4ccccc34)n3c(n2)nc2ccccc23)cc1OC`, 40.7% (inactive).
To `Cc1ccc(NC(=O)c2ccc(CN3CCN(C)CC3)c(C(F)(F)F)c2)cc1Oc1ccc(-c2[nH]nc3ncnc(N)c23)cc1` belongs 93.3% (inactive); to `Cc1cn(-c2cc(NC(=O)c3cncc(C#Cc4cnc5ccc(OCCCS(C)(=O)=O)nn45)c3)cc(C(F)(F)F)c2)cn1`, 13.6% (inactive); to `COc1ccc(/C=C/C(=O)c2nnn(-c3ccc(C(=O)O)cc3)c2C)cc1OC`, 99.1% (inactive).
Regarding `Cn1cc(-c2nn3cc(-c4cccnc4)nc3s2)c2cc(F)ccc21`, the growth is 86.9% (inactive).
To `CCC(C)[C@H]1OC(=O)[C@H](C(C)C)N(C)C(=O)[C@@H](C(C)C)OC(=O)[C@H](C(C)C)N(C)C(=O)[C@@H](C(C)CC)OC(=O)[C@H](C(C)C)N(C)C1=O` (stereo not given in full) belongs -2.11% (active).
